This passage reports Potency and viability change, negative = cytotoxic results from PubChem BioAssay (Tox21).

Several values for one entry are separate records, joined by “and”; a condition that tells them apart may be missing. Identical values can stand only once. Inconclusive results are not listed. Where a call stands in place of a potency, no number is given. Activity calls are given as the source filed them. The call rests on the fitted dose curve; in most records, active means well fitted cell-killing curve with a large enough effect in the repeat runs; inconclusive means weak or mixed curves, or effect the other way; inactive means no such curve, though single readings can be large or run the other way.
Potency means the concentration at half of the fitted maximal effect.

The nature of this assay: qHTS assay to identify small molecule antagonists of the vitamin D receptor (VDR) signaling pathway - cell viability counter screen (AID 743225). Further: nearly all actives have a fitted effect of over 50% in size. Particulars: VDR-bla HEK293T viability, CellTiter-Glo luminescence, 16 h; series mostly up to 61 µM. From the text:
U.S. Tox21 Program National Center for Advancing Translational Sciences [NCATS] NIH Chemical Genomics Center [NCGC] U.S. Environmental Protection Agency [EPA] National Institutes of Environmental Health Sciences [NIEHS] National Toxicology Program [NTP] U.S. Food and Drug Administration [FDA] Tox21 Assay Overview: The vitamin D receptor (VDR), a member of nuclear hormone receptor superfamily, plays a critical role in calcium homeostasis and bone metabolism. It is also involved in cell differentiation and growth, and thrombogenicity. To identify the compounds that inhibit VDR signaling, the VDR-UAS-bla HEK 293T cell line (Invitrogen, Carlsbad, CA, USA) containing a beta-lactamase reporter gene under the control of an upstream activator sequence (UAS) was used to screen the Tox21 10K compound library. The cytotoxicity of the Tox21 compound library against the VDR-bla cell line was tested in parallel by measuring the cell viability using CellTiter-Glo assay (Promega, Madison, WI) in the same wells.
Tox21 Assay Protocol Summary: VDR-bla cells were dispensed at 2,000 cells/5 uL of assay medium per well into black wall/clear-bottom 1536-well plates using a Multidrop Combi (Thermo Fisher Scientific, Waltham, MA) dispenser. After the assay plates were incubated at a 37C and 5% CO2 for 4 h, 23 nL of compounds dissolved in DMSO, positive controls or DMSO only was transferred to the assay plate by a Pintool station (Kalypsys, San Diego, CA), followed by addition of 1 uL of 1-alpha, 25-Dihydroxy Vitamin D3 (3 nM, final concentration in the wells) using a Bioraptr Flying Reagent Dispenser (FRD) workstation (Beckman Coulter, Indianapolis, IN). The plates were incubated at 37C and 5% CO2 for 16 h, and then 1 uL of LiveBLAzerTM B/G FRET substrate was added using a Bioraptr FRD. The plates were incubated at room temperature for 2 h and fluorescence intensity was measured by an Envision plate reader (PerkinElmer, Shelton, CT). For cell viability readout that measures cytotoxicity, 3 ul/well of CellTiter-Glo reagent was added into the assay plates using a Bioraptr FRD. After 30 min incubation at room temperature, the luminescence intensity in the plates was measured using a ViewLux plate reader (PerkinElmer).
For orientation: qHTS replaces the single test concentration by a dilution series.
Take `Cc1c(C)c2c(c(C)c1OC(=O)c1cccnc1)CC[C@@](C)(CCC[C@H](C)CCC[C@H](C)CCCC(C)C)O2`: the Potency entry is “inactive”.
Take `CC(=O)c1ccc(C(C)=O)cc1`: the Potency entry was “inactive”.
Take `OC[C@H]1O[C@H](O[C@H]2O[C@H](CO)[C@@H](O)[C@H](O)[C@H]2O)[C@H](O)[C@@H](O)[C@@H]1O`: the Potency result was “inactive”.
The same measure, in the same setting: with `Cc1cc(C(C)(C)C)c(O)c(C)c1Cn1c(=O)n(Cc2c(C)cc(C(C)(C)C)c(O)c2C)c(=O)n(Cc2c(C)cc(C(C)(C)C)c(O)c2C)c1=O` the figure was 12.3 µM (active).
The same measure, in the same setting: with `CCCCCCCCCCCCCCCC[N+](C)(C)CC` the figure was 13.8 µM (active) and 23.9 µM (active); with `COC(=O)C1=C(C)NC(C)=C(C(=O)OCCN2CCN(C(c3ccccc3)c3ccccc3)CC2)C1c1cccc([N+](=O)[O-])c1` (stereo not given), “inactive”; with `CC(C)NC[C@@H](O)COc1ccc(CC(N)=O)cc1`, “inactive”.
Still for that read-out and setting: with `CC1(C)CCC[C@]2(C)[C@H]3CCO[C@]3(C)CC[C@@H]12` the entry was “inactive”; with `Cc1cccc(C)c1NC(=O)c1ccc(N)cc1`, “inactive”.
In the case of `ClCCl`, the Potency result is “inactive”.
The same measure, in the same setting: for `Cc1ccc(C)cc1` the value was “inactive”; for `O=S(=O)(O)c1ccc(Nc2nc(Nc3ccc(/C=C/c4ccc(Nc5nc(Nc6ccc(S(=O)(=O)O)cc6)nc(N(CCO)CCO)n5)cc4S(=O)(=O)O)c(S(=O)(=O)O)c3)nc(N(CCO)CCO)n2)cc1`, “inactive”.
On to `Clc1ccnc(Cl)n1`, for which the Potency entry is “inactive”.
On the same count and under the same terms, for `O=S(=O)(O)c1ccccc1/C=C/c1ccc(-c2ccc(/C=C/c3ccccc3S(=O)(=O)O)cc2)cc1` the value was “inactive”.
The same measure, in the same setting: with `OC1CCC(C2CCCCC2)CC1` (stereo not given) the entry was “inactive”.
Still for that read-out and setting: for `CC(C)(C)NSc1nc2ccccc2s1` the value was “inactive”.
On to `Cc1nc2n(c(=O)c1CCN1CCC(c3noc4cc(F)ccc34)CC1)CCCC2`, for which the Potency entry is “inactive”.
On the same count and under the same terms, for `Cc1ccc(C(=O)O)cc1` the value was “inactive”.
As for `CC(C)(c1cc(Br)c(OCC(Br)CBr)c(Br)c1)c1cc(Br)c(OCC(Br)CBr)c(Br)c1` (stereo not given), the Potency entry was “inactive”.
The same measure, in the same setting: with `CN(C)C(=O)COC(=O)Cc1ccc(OC(=O)c2ccc(N=C(N)N)cc2)cc1` the entry was “inactive”; with `Cc1nc(-c2ccc(Cl)cc2)oc1COC(C)(C)C(=O)O`, “inactive”.
Turning to `CCC(=O)C(=O)CC`, the Potency result was “inactive”.
Still for that read-out and setting: with `CCCCCCC1CCCC(=O)O1` (stereo not given) the entry was “inactive”; with `OC[C@@H](O)[C@@H](O)CO`, “inactive”; with `CCO[C@@H]1O[C@H](C(COCc2ccccc2)OCc2ccccc2)[C@H](OCc2ccccc2)[C@H]1O` (stereo not given in full), “inactive”.
Still for that read-out and setting: with `CCCC1CCC(=O)CC1` the entry was “inactive”; with `CCCCCCCC`, “inactive”.
Consider `COCCOc1cc2cc(C(=O)NC3CCN(C(C)C)CC3)n(CC(=O)Nc3ccc(Cl)cn3)c2cn1`, for which the Potency result was “inactive”.
Still for that read-out and setting: for `CCCCCCCCCCCC(=O)OCC(C)OC(=O)CCCCC(=O)O` (stereo not given) the value was “inactive”; for `Cc1ccc(C(C)C)cc2c(C)ccc1-2`, “inactive”; for `O=C(O)c1cccc(C(F)(F)F)c1`, “inactive”.
The same measure, in the same setting: with `Oc1c(I)cc(Cl)c2cccnc12` the entry was “inactive”; with `OCC(F)(F)F`, “inactive”; with `C=Cc1ccccc1C=C`, “inactive”.
On the same count and under the same terms, for `COc1ccc2c(c1)c(CC(=O)OC/C=C(\C)CC/C=C(\C)CCC=C(C)C)c(C)n2C(=O)c1ccc(Cl)cc1` the value was “inactive”; for `C[C@@H](O)[C@H](N)C(=O)O`, “inactive”.
As to `S=C([S-])NCCNC(=S)[S-].S=C([S-])NCCNC(=S)[S-].[Mn+2].[Zn+2]`, the Potency entry is “inactive”.
Same read-out and setting: with `CC1(C)[C@@H](O)CC[C@]2(C)[C@H]3C(=O)C=C4[C@@H]5C[C@@](C)(C(=O)O)CC[C@]5(C)CC[C@@]4(C)[C@]3(C)CC[C@@H]12` the entry was “inactive”.
Take `O=C(O)O`: the viability change, negative = cytotoxic was -0.215% [at 6.95 µM] (inactive).
Take `c1cnccn1`: the Potency result is “inactive”.
